PLK1 PBD block: inhibitors of human PLK1 polo-box domain binding; P53350; Plk1 PBD binding of FITC phosphopeptide, fluorescence polarization; Potency, µM, for the others: max response, negative = inhibition, most hits filed as inhibitors; 360,000 compounds, 2.8% hits; note: potency is the fitted concentration of half-maximal effect; series mostly up to about 57 µM; nearly all actives have a fitted effect of over 65% in size
Mm-Cpn inhibitor: blocks the Methanococcus maripaludis chaperonin Mm-Cpn. purified Mm-Cpn ATPase, ADP Transcreener TR-FRET. Potency, µM (top dose mostly 76.9 µM), without a hit: top-dose activity, negative = inhibition, actives largely listed as inhibitors. 330,000 compounds, 0.031% hits. AID 504842; note: potency is the fitted concentration of half-maximal effect; nearly all actives have a fitted effect of over 80% in size
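Quantitative HTS used 25 nM Mm-CPN and 10 uM ATP in magnesium/KCl Tris buffer, pH 7.4, with 1 mM DTT. Hydrolysis ran 30 min at 37°C; ADP was read by HTRF.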
G9a inh: inhibitors of human histone lysine methyltransferase G9a; G9a H3K9 monomethylation, AlphaScreen, 2 h; Potency, µM (top dose mostly 102 µM), for inactives: at the highest dose activity, negative = inhibition, most hits filed as inhibitors; 350,000 compounds, 8.8% hits; note: potency is the fitted concentration of half-maximal effect; nearly all actives have a fitted effect of over 75% in size
Target sequence (Q96KQ7 913-1193 limits assumed): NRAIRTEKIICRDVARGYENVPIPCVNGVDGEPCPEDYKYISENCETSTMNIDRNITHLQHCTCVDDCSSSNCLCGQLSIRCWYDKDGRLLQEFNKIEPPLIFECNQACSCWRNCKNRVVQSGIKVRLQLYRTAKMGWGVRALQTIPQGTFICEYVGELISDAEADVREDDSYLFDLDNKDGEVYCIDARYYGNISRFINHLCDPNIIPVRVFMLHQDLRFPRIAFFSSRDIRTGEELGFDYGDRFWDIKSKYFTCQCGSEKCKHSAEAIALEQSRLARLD
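Chemiluminescent proximity detection of H3K9 monomethylation, read after 10 min bead incubation in the dark. Reaction: 20 nM G9a, 500 nM biotin-H3K9 peptide, 20 uM SAM cofactor, 2 h, room temperature, following 15 min enzyme-compound preincubation.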
VDR inhibitor: inhibitors of human vitamin D receptor; P11473; VDR-SRC2-3 peptide fluorescence polarization, 2 h; Potency, µM, for inactives: max response, negative = inhibition, actives largely listed as inhibitors; 400,000 compounds, 0.93% hits; AID 504847; note: potency is the fitted concentration of half-maximal effect
Target sequence (P11473 whole entry, looked up): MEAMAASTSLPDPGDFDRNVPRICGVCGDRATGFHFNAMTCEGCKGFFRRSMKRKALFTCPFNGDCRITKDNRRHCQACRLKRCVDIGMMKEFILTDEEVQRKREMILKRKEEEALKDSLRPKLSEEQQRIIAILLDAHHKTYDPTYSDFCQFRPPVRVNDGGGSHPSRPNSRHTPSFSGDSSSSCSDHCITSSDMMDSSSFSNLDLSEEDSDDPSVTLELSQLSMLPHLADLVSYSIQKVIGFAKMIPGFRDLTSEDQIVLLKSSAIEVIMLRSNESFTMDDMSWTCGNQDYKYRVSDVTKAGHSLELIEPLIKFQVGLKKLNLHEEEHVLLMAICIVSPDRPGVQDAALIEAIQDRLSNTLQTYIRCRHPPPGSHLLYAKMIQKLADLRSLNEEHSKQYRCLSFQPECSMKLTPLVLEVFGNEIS
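Compounds are added to VDR with labelled SRC2-3 coactivator peptide and held 2 h at room temperature. Inhibition of the VDR–peptide interaction is then read as a change in fluorescence polarization.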
Sfp inh: blocks B. subtilis Sfp PPTase activity. Q9F4F7. Biochemical Sfp PPTase activity, qHTS. Potency, µM, for the others: largest response in the series, negative = inhibition, hits mostly inhibitors. 310,000 compounds, 3.5% hits. AID 1490;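 note: the enzyme is Sfp with the accession as filed and its product quenches rhodamine fluorescence; potency is the fitted concentration of half-maximal effect; 0% = enzyme reaction without inhibitor and -100% = no enzyme wells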
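Sfp 15 nM + cpd, 15 min RT; start w/ rhodamine-CoA 5 uM, BHQ-2-YbbR 12.5 uM (final); 50 mM Hepes pH 7.6, 10 mM MgCl2, 0.01% NP-40, 0.01% BSA; read 525/598 nm at 0 and 30 min.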
CCT modulator: changes cytosolic chaperonin activity; purified chaperonin ATPase assay, HTRF ADP detection, 30 min; activity change, % (concentration not given with the values), hits read low; 360,000 compounds, 0.3% hits; AID 651819; in the data active = activity change below about -30%
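ATPase activity: ADP formed was measured by HTRF Transcreener (665/615 nm ratio) after 30 min at 37 deg C with 10 uM ATP. Compounds screened at one 76 uM concentration against 40 or 20 nM TRiC in Tris pH 7.4/KCl/MgCl2/DTT buffer.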
Starred values were filed as active, the others as inactive; ? = inconclusive; / = not tested or not shown; ! = a repeat was not active; [ ] = dose if it differs, or a comment. In the library only some 10% were active in any assay of this set; here they are far more common. Unless noted, calls come from the whole dose curve; as a rule, active = well fitted curve in the direction sought with a large enough effect; inconclusive = small, poorly fitted or top-dose-only effect, or another doubt; inactive = no such curve, though single readings can be large; an effect the other way counts as inactive or inconclusive. Unless noted, % is set by controls: 0 for no effect and ±100 for the full control effect.

SMILES	PLK1 PBD block	Mm-Cpn inhibitor	G9a inh	VDR inhibitor	Sfp inh	CCT modulator
Cc1nc(SCC(=O)NC2(C#N)CCCC2)n(CC(C)C)c1C	-24%	0%	40µM*	0%	/	-1
O=S(=O)(c1ccc(Cl)cc1)N(CCCN1CCOCC1)Cc1cccs1	-6%	1%	28µM*	2%	-29%	1
CC(C)OP(=O)(OC(C)C)C1(NS(=O)(=O)c2ccc(Cl)cc2)C=C(Cl)C(=O)C(Cl)=C1	-7%	-13%	/	-4%	89µM*	0
COc1cccc(OCCCCN2CCCCC2)c1	-8%	1%	?	-1%	3%	-3
Cc1ccc2nc(Cl)c(C3CC(c4ccco4)=NN3C(=O)CCCC(=O)O)cc2c1 (stereo not drawn)	-28%	1%	?	24%	7%	-109*
CN1C(=O)C2(c3ccccc31)N(c1cccc(C(F)(F)F)c1)C(=O)CS2(=O)=O (stereo not drawn)	/	/	-6%[59 µM]	5%	/	/
OCCOCCOCCO	/	/	30%[59 µM]	-3%	14%	/
O=S(=O)(Nc1ncccn1)c1ccc(NC(=S)Nc2ccc(Cl)cc2)cc1	?	-1%	/	-5%	40µM*	-5
CCCCCNC(=O)c1ccc2c(c1)nc(C)n2-c1cccc(C)c1	/	/	-17%[59 µM]	-7%	/	/
Cc1cccc(C(=O)N=c2c(C#N)cc3c(=O)n4cccc(C)c4nc3n2Cc2ccco2)c1	-28%	-1%	-51%	-25%	28µM*	3
Cc1ccc(C)c(CN2C(=O)c3ccccc3Sc3ccc(C(=O)NC4CCCC4)cc32)c1	/	/	13%[59 µM]	10%	/	/
Cc1cc(C(=O)NCC2COc3ccccc3O2)c2ccccc2n1 (stereo not drawn)	-3%	-4%	45µM*	-6%	18%	-1
CCOC(=O)c1cccc(NC(=O)C(C)n2c(C)c3cnn(-c4ccccc4)c(=O)c3c2C)c1 (stereo not drawn)	/	/	-25%[59 µM]	0%	/	/
COc1cc(OC)c(-c2nnc3n(CCc4ccccc4)c(=O)c4ccccc4n23)cc1OC	/	-15%	-11%	/	10%	/
CCCCc1ccc(/C=C2/C(=O)ON=C2c2ccccc2)s1	-11%	0%	-4%[59 µM]	?	-11%	-2
COc1cc(CN2CCC(C(=O)NC3CCCC3)CC2)cc(Br)c1O	-6%	0%	10µM*	10%	-27%	-1
COc1ccccc1NC(=O)CCCCC(=O)Nc1ccccc1OC	-9%	2%	24%[0.501 µM]	-13%	12%	-2
COc1ccc(CNc2ccc3c(c2)nc(C)n3C)cc1	-8%	0%	3.5µM*	-6%	6%	1
CCCCN(C)C(=O)c1ccc2c(=O)n3nc(Nc4cc(C)ccc4C)sc3nc2c1	/	/	-21%[59 µM]	4%	/	/
CCCn1c(SCC(=O)N2CCN(c3ccc(OC)cc3)CC2)nc2c1c(=O)n(C)c(=O)n2C	-10%	-1%	50µM*	0%	-4%	-2
Clc1cccc(CN2CCN(c3ncccn3)CC2)c1Cl	-2%	1%	/	-23%	-27%	-3
CCc1nc(C)ccc1OCC(=O)O	-8%	0%	-29%[12.7 µM]	-1%	3%	-3
Cc1cc(C)c(C)c(OCCNCc2ccccc2)c1	-1%	2%	11µM*	3%	-27%	0
CCn1c(SCC(=O)Nc2cc(C)ccc2F)nnc1-c1ccccc1O	/	/	-3%[59 µM]	-23%	/	/
O=C1CN(C(=O)c2ccccc2C(F)(F)F)C(c2ccccc2)c2cc(F)ccc2N1 (stereo not drawn)	/	/	9%[59 µM]	-4%	/	/
SMILES	PLK1 PBD block	Mm-Cpn inhibitor	G9a inh	VDR inhibitor	Sfp inh	CCT modulator
OCCN(Cc1ccccc1)CC1CC2C=CC1C2 (stereo not drawn)	-3%	/	14µM*	0%	-3%	-2
Nc1ccc2nc(CN3CCOCC3)[nH]c2c1	-7%	0%	?	9%	-29%	-36*
COc1ccc(CCNC(=O)Cn2cc(C(=O)c3ccc(Cl)cc3)c(=O)c3ccc(C)nc32)cc1OC	/	/	-5%[59 µM]	5%	/	/
Cc1ccc(OCc2n[nH]c(=S)n2-c2ccccc2)cc1C	-4%	-1%	/	-3%	-1%	3
Cc1ccc(-c2c(C#N)c(N)nc3c2CCCC3)o1	0%	-2%	7.9µM*	2%	1%	0
CC(C)N1C/C(=C/c2ccsc2)C(=O)/C(=C/c2ccsc2)C1	-18%	-5%	?	16µM*	?	-3
CCc1ccc(NC(=O)COc2coc(CN3CCc4ccccc4C3)cc2=O)cc1	-1%	-2%	56µM*	-27%	/	-3
Cc1ccc(N/C=C/C(=O)c2cccs2)cc1C	-7%	-4%	-1%	10%	50µM*	-1
CC(=O)c1ccc(C(=O)N(Cc2cccnc2)c2nc3c(C)c(C)ccc3s2)cc1	/	/	-45%[59 µM]	5%	/	/
Cc1cc(C)nc(SCc2ccc(Cl)cc2)n1	-11%	1%	84%	8%	-2%	-2
COc1cc(OC)c(OC)cc1CN1CCN(Cc2ccc(SC)cc2)CC1	-9%	4%	3.2µM*	-3%	?	-1
CCOC(=O)c1ccc(NC2c3ncccc3C(=O)N2Cc2ccc(F)cc2)cc1 (stereo not drawn)	-7%	-18%	-11%[59 µM]	-10%	16%	3
CCOC(=O)c1cnc2ccccc2c1Nc1cc(C(=O)O)ccc1C	-14%	-8%	50µM*	17%	24%	0
O=C1Nc2cc(C(=O)N3CCN(c4ccccc4F)CC3)ccc2NC1CSCc1ccccc1F (stereo not drawn)	/	-1%	?	/	56µM*	/
C[C@]12C=CC(=O)N[C@@H]1CC[C@@H]1C2CC[C@]2(C)C(C(=O)Nc3cc(C(F)(F)F)ccc3C(F)(F)F)CC[C@@H]12 (stereo partly drawn)	/	/	34%[59 µM]	12%	7%	/
O=C1Nc2cc(Cl)ccc2Oc2cc(Oc3ccccc3)ccc21	/	/	6%[59 µM]	-5%	/	/
CCc1oc2ccccc2c1C(=O)c1cc(Br)c(O)c(Br)c1	8.4µM*	0%	-13%	50µM*!	-10%	0
Cc1ccc(C(=O)CSc2nnc(N)s2)c(C)c1	-3%	0%	-32%	-13%	1%	-2
CCOC(=O)c1cnc(-n2nc(C)cc2C)nc1Nc1ccccc1OC	/	0%	-22%	/	12%	/
CCCN(Cc1nnc(-c2ccccc2Cl)o1)C(=O)c1cc([N+](=O)[O-])cc([N+](=O)[O-])c1	-7%	0%	50µM*	7%	5%	-1
CN(C)c1ccc(NC(=O)CSC2=Nc3ccccc3C3=NC(CC(=O)NCc4ccccc4)C(=O)N23)cc1 (stereo not drawn)	/	/	1.6µM*	4%	/	/
Cc1ccc(-c2cc(C(F)F)n3ncc(C(=O)N4CCCc5ccccc54)c3n2)cc1	1%	-2%	-7%[59 µM]	-3%	1%	0
O=c1o[nH]c(-c2ccccc2)c1-c1ccccc1	-11%	/	/	2%	/	1
C[C@H](NC(=O)c1[nH]cnc1C(=O)Nc1ccc(CNC(=O)OC(C)(C)C)cc1)C(=O)OC(C)(C)C	21µM*	2%	-8%[12.7 µM]	?	27%	0
CCOc1cc(CN2CCc3c([nH]c4ccccc34)C2)ccc1OC	7%	2%	11µM*	-6%	-21%	0
CCCCOc1ccc(C(C)NC(=O)CN2C(=O)CSc3ccc(S(=O)(=O)N4CCOCC4)cc32)cc1 (stereo not drawn)	/	/	9%[59 µM]	2%	/	/
